TDP1 cell CPT: qHTS for Inhibitors of human tyrosyl-DNA phosphodiesterase 1 (TDP1): qHTS in cells in presence of CPT | chicken DT40 Tdp1-/-;hTDP1 cells + 20 nM CPT, ATP luminescence, 48 h | Potency, µM (doses to about 46.2 µM), actives largely listed as inhibitors | 420,000 tested, 12% active; note: nearly all actives have a fitted effect of over 55% in size
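Chicken DT40 Tdp1-/- cells complemented with human TDP1, 400 cells/well, exposed to compounds plus 20 nM camptothecin for at least 48 h at 37 C; viability read as ATP content by CellTiter-Glo luminescence.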
HT1080-NT tox: qHTS for induction of synthetic lethality in tumor cells producing 2HG: qHTS for the HT-1080-NT fibrosarcoma cell line; HT-1080-NT fibrosarcoma viability, CellTiter-Glo ATP luminescence, 48 h; 360,000 tested, 1.6% active; Potency, µM (series often up to 46.1 µM), actives largely listed as cytotoxic;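 note: NT is the 2HG producing partner of a matched IDH1 knockdown line; nearly all actives have a fitted effect of over 55% in size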
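Toxicity toward the 2HG-producing NT line was scored as %Activity, normalised to DMSO and no-cell wells, from CellTiter-Glo luminescence after 48 hours' treatment.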
DT40 TDP1 no CPT: qHTS for Inhibitors of human tyrosyl-DNA phosphodiesterase 1 (TDP1): qHTS in cells in absence of CPT; DT40 Tdp1-/- hTDP1 cells, no CPT, ATP luminescence, 48 h; Potency, µM (top dose mostly 46.2 µM), usual class: inhibitors; 420,000 tested, 15% active; note: nearly all actives have a fitted effect of over 55% in size
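DT40 Tdp1-/-;hTDP1 cells, no CPT (DMSO vehicle only), 400 cells/well; compounds pin-transferred; ≥48 hr, 37 °C; CellTiter-Glo 30 min RT dark, luminescence read.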
ELG1 DNA repair: qHTS screen for small molecules that inhibit ELG1-dependent DNA repair in human embryonic kidney (HEK293T) cells expressing luciferase-tagged ELG1. Potency, µM (doses to about 46.1 µM), actives largely listed as inhibitors. HEK293T ELG1-luciferase reporter, luminescence, 16 h; DNA damage induced by 5-fluorouridine. 330,000 tested, 2.3% active; note: nearly all actives have a fitted effect of over 55% in size
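Step one: seed 2,000 cells per well. Step two: pin-transfer compound or DMSO alongside 5-fluorouridine. Step three: incubate 16 hr, 37 °C, 5% CO2. Step four: add ONE-Glo, wait 30 min, read luminescence.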
IL1B secr inh: qHTS for Inhibitors of Inflammasome Signaling: IL-1-beta AlphaLISA Primary Screen; THP-1 LPS/ATP IL-1B secretion, AlphaLISA, 16 h; active compounds read low; activity change, % at 57.5 µM; 360,000 tested, 4.7% active; AID 743279, 2014; in the data active = activity change below about -50%; inconclusive = mostly about -30% to -49%
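Secreted IL-1B measured by AlphaLISA bead assay after 16 h compound exposure of THP-1 cells; compounds (final up to 57.5 uM) added 1 h before LPS (250 ng/mL) and ATP (1.25 mM) stimulation; lower signal means less secretion.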
HT1080 IDH1KD tx: qHTS for induction of synthetic lethality in tumor cells producing 2HG: qHTS for the HT-1080-IDH1KD cell line | HT-1080 IDH1 knockdown viability, ATP luminescence, 48 h | Potency, µM (titrated, usually from 46.1 µM), most hits filed as cytotoxic | 360,000 tested, 2% active
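% activity derives from luminescence (CellTiter-Glo), normalised to DMSO and no-cell wells. HT-1080-IDH1KD cells, 750/well, had 48 h compound exposure at 37 °C.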
Of the large screens only hits and unclear results are named; the others gave an inactive call. Rows were chosen to be rich in hits. Some 19% of all compounds tested hit in one or more screens of this group. Unless noted, calls come from the whole dose curve; as a rule, active = well fitted curve in the direction sought with a large enough effect; inconclusive = small, poorly fitted or top-dose-only effect, or another doubt; inactive = no such curve, though single readings can be large; an effect the other way counts as inactive or inconclusive.

Cc1c(C(=O)NCc2ccc3c(c2)OCO3)oc2ccc(S(=O)(=O)N3CCCC3)cc12	TDP1 cell CPT inconclusive, HT1080-NT tox inconclusive, DT40 TDP1 no CPT inconclusive, ELG1 DNA repair 7.3µM
CC(C)c1ccc(OCC(=O)Nc2ccc(S(=O)(=O)Nc3ncccn3)cc2)cc1	none (no result: HT1080-NT tox, ELG1 DNA repair, IL1B secr inh, HT1080 IDH1KD tx)
Nc1c(C(=O)N2CCCCC2)sc(=S)n1-c1ccccc1	TDP1 cell CPT 21µM, DT40 TDP1 no CPT inconclusive
O=c1cc(N2CCOCC2)oc2c(-c3ccccc3)cccc12	TDP1 cell CPT 8.2µM, DT40 TDP1 no CPT 7.3µM (no result: HT1080-NT tox, ELG1 DNA repair, IL1B secr inh, HT1080 IDH1KD tx)
Cc1c(C(=O)N2CCC[C@H]2CO)oc2c(F)cccc12	ELG1 DNA repair inconclusive
COc1ccc(-c2sc3ccccc3c2-c2ccc(O)cc2)cc1	HT1080-NT tox inconclusive, DT40 TDP1 no CPT inconclusive, HT1080 IDH1KD tx inconclusive
COc1ccc(-c2csc(NCCn3c(C)nc4cc(C(F)(F)F)ccc43)n2)cc1	TDP1 cell CPT inconclusive, DT40 TDP1 no CPT inconclusive
Cc1cc(C)c(NC(=O)COC(=O)c2cccc3c2C(=O)c2ccccc2C3=O)c(C)c1	TDP1 cell CPT inconclusive, DT40 TDP1 no CPT inconclusive, ELG1 DNA repair 13µM, IL1B secr inh inconclusive
O=C(NCC(c1ccc2c(c1)OCO2)N1CCOCC1)C(=O)Nc1ccc(Cl)cc1 (centres undefined)	TDP1 cell CPT inconclusive (no result: HT1080-NT tox, ELG1 DNA repair, IL1B secr inh, HT1080 IDH1KD tx)
O=C(Nc1ncc(Cc2ccc(Cl)cc2Cl)s1)c1ccc([N+](=O)[O-])cc1	TDP1 cell CPT 18µM, DT40 TDP1 no CPT 18µM
Cc1cc(C)n2nc(C(=O)OCC(=O)N(C)C3CCS(=O)(=O)C3)nc2n1 (centres undefined)	none
O=C(CCn1c(=O)sc2ccccc21)NC1CCCCC1	none
O=C1C(Cl)=C(Nc2ccccc2)C(=O)c2ccccc21	TDP1 cell CPT 2.06µM, DT40 TDP1 no CPT 2.91µM, ELG1 DNA repair inconclusive, IL1B secr inh -107.0
COc1ccccc1NC(=O)CNC(=O)CC12CC3CC(CC(C3)C1)C2	TDP1 cell CPT 1.6µM, HT1080-NT tox inconclusive, HT1080 IDH1KD tx inconclusive
Cc1ccc(N2C(=O)[C@@H]3CSC(c4ccc(C(F)(F)F)cc4)N3C2=O)cc1 (some centres undefined)	none (no result: HT1080-NT tox, ELG1 DNA repair, IL1B secr inh, HT1080 IDH1KD tx)
O=C(c1cc(COc2ccc(F)cc2F)on1)N1C[C@H]2CC[C@H]1C2	TDP1 cell CPT inconclusive, DT40 TDP1 no CPT inconclusive, ELG1 DNA repair inconclusive
Cc1onc(-c2ccccc2Cl)c1C(=O)Nc1ccccc1O	TDP1 cell CPT inconclusive, DT40 TDP1 no CPT 18.4µM
COc1ccc(CCn2c(O)cc3nn(-c4nc5ccccc5s4)c(=O)c-3c2C)cc1	DT40 TDP1 no CPT 16µM, ELG1 DNA repair inconclusive (no result: IL1B secr inh)
COc1ccc(OCc2cc(C(=O)N3C[C@H]4CC[C@H]3C4)no2)c(Cl)c1	ELG1 DNA repair inconclusive
CCN1CCN(S(=O)(=O)c2ccc(Cl)c(C(=O)N(C)CCOc3ccc(Cl)cc3)c2)CC1	TDP1 cell CPT 18.4µM, HT1080-NT tox inconclusive, DT40 TDP1 no CPT 14.6µM, ELG1 DNA repair inconclusive, HT1080 IDH1KD tx inconclusive
CCOC(=O)C1(CC2CCCCO2)CCN(C(=O)NCc2ccccc2)CC1 (centres undefined)	none
CC(Oc1cccc(Cl)c1)C(=O)Nc1ccc(S(=O)(=O)N(C)C2CCN(C)CC2)cc1 (centres undefined)	TDP1 cell CPT inconclusive, DT40 TDP1 no CPT inconclusive, IL1B secr inh -57
CCCc1c(-c2ccc(F)cc2)ncn1CCc1ccccc1OC	TDP1 cell CPT inconclusive, HT1080-NT tox inconclusive, DT40 TDP1 no CPT 16µM, HT1080 IDH1KD tx inconclusive (no result: ELG1 DNA repair)
CCOC(=O)CNC(=O)N1[C@H](c2cccs2)[C@@H](C)C(=O)[C@@H](C)[C@@H]1c1cccs1	TDP1 cell CPT inconclusive (no result: HT1080-NT tox, ELG1 DNA repair, IL1B secr inh, HT1080 IDH1KD tx)
COc1cc(-c2cc3nc(NCc4ccco4)ccn3n2)cc(OC)c1OC	TDP1 cell CPT 21µM, HT1080-NT tox inconclusive, DT40 TDP1 no CPT 12µM, HT1080 IDH1KD tx inconclusive (no result: ELG1 DNA repair)
COc1ccccc1CCn1c(=O)c(-c2ccc(F)cc2)nc2cncnc21	none (no result: HT1080-NT tox, ELG1 DNA repair, IL1B secr inh, HT1080 IDH1KD tx)
COc1cc(OC)cc(-c2c(-c3cccs3)c3cc(-c4ccn[nH]4)ccc3n2C)c1	TDP1 cell CPT inconclusive, HT1080-NT tox inconclusive, DT40 TDP1 no CPT 16µM, ELG1 DNA repair inconclusive, HT1080 IDH1KD tx inconclusive
COc1ccc(CCCNC(=O)C2Cc3c(-c4ccc5c(c4)OCO5)ccnc3O2)cc1 (centres undefined)	TDP1 cell CPT inconclusive, HT1080-NT tox 9.2µM, DT40 TDP1 no CPT inconclusive, HT1080 IDH1KD tx 5.8µM (no result: ELG1 DNA repair)
CCOc1ccc(/C=N/NC(=O)c2csc(C)c2C)c(OCC)c1	none
Cc1scc(C(=O)N/N=C/c2ccc(Cl)s2)c1C	TDP1 cell CPT inconclusive, DT40 TDP1 no CPT 16µM, ELG1 DNA repair inconclusive
COc1ccc(C(=O)/C=C/c2ccccc2)c(OC)c1	DT40 TDP1 no CPT 12µM, ELG1 DNA repair inconclusive, IL1B secr inh -111, HT1080 IDH1KD tx inconclusive
COc1ccc(-n2c(SCc3ccccc3F)nc3c([nH]c4ccccc43)c2=O)cc1OC	TDP1 cell CPT 25.9µM, DT40 TDP1 no CPT 16.4µM (no result: HT1080-NT tox, ELG1 DNA repair, IL1B secr inh, HT1080 IDH1KD tx)
Cc1c(Cl)ccc2c(C(=O)NCCN3CCCCC3)cc(-c3ccccn3)nc12	TDP1 cell CPT inconclusive, HT1080-NT tox inconclusive, DT40 TDP1 no CPT 9.2µM, ELG1 DNA repair inconclusive, IL1B secr inh -97, HT1080 IDH1KD tx 23µM
COc1ccccc1OCC(=O)/C=C1/N(C)c2ccccc2C1(C)C	TDP1 cell CPT 16µM, DT40 TDP1 no CPT 21µM, ELG1 DNA repair inconclusive
CCC1(CC)NC(=O)N(CC(=O)OCC(=O)Nc2cc(OC)ccc2OC)C1=O	none
COc1ccc(CN2C(=O)c3cccnc3C2=O)cc1S(=O)(=O)NC(C)C	none

Bioassay records (PubChem)
